Source: PubChem BioAssay
Records with an inconclusive call do not appear. A structure can be active in one record and inactive in another. The source made the active and inactive calls. Unless noted, the limit is not given here; nearly all actives have AC50 up to about 26 µM.

Columns and labels:
[1] = growth inhibition of DIPG glioma cells, dose response, cell-based, SU-DIPG-XVII, MIPE5.0, CellTiter-Glo, qHTS (AID 1347060); conditions: SU-DIPG-XVII viability, CellTiter-Glo ATP luminescence;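 as to AC50: cells exposed to compound for 48 hours before viability readout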
[2] = growth inhibition of DIPG glioma cells, dose response, cell-based, SU-DIPG-XIII, MIPE4.0, CellTiter-Glo, qHTS (AID 1347061; cut-off not given, nearly all actives have AC50 up to about 37 µM;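 also: cells exposed to compound for 48 hours before readout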); conditions: SU-DIPG-XIII viability, CellTiter-Glo ATP luminescence
[3] = growth inhibition of DIPG glioma cells, dose response, cell-based, JHH-DIPG-1, MIPE4.0, CellTiter-Glo, qHTS (AID 1347062; cut-off not given, nearly all actives have AC50 up to about 27 µM;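 as to AC50: cells exposed to compound for two days before readout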); conditions: JHH-DIPG-1 viability, CellTiter-Glo ATP luminescence
[4] = growth inhibition of DIPG glioma cells, dose response, cell-based, SU-DIPG-IV, MIPE4.0, CellTiter-Glo, qHTS (AID 1347063; cut-off not given, nearly all actives have AC50 up to about 30 µM;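 also: compound exposure lasted 48 hours before the viability readout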); conditions: SU-DIPG-IV viability, CellTiter-Glo ATP luminescence
[5] = growth inhibition of DIPG glioma cells, dose response, cell-based, SU-DIPG-XIII, MIPE5.0, CellTiter-Glo, qHTS (AID 1347064; cut-off not given, nearly all actives have AC50 up to about 23 µM;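 as to AC50: cells exposed to compound for 48 hours before the viability read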); conditions: SU-DIPG-XIII viability, CellTiter-Glo ATP luminescence
[6] = viability loss in pontine glioma line – cell-based, SU-DIPG-XXV, MIPE5.0, CellTiter-Glo, qHTS, dose response (AID 1347065); conditions: CellTiter-Glo ATP luminescence;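 also: cells exposed to compound for 48 hours before ATP readout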
[7] = SU-DIPG-VI glioma cell viability, MIPE4.0 library, CellTiter-Glo luminescence, qHTS (AID 1347066; cut-off not given, nearly all actives have AC50 up to about 30 µM;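 also: cells exposed to compound for 48 hours before readout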); conditions: CellTiter-Glo ATP luminescence
[8] = JHH-DIPG-1 glioma cell viability, MIPE5.0 library, CellTiter-Glo luminescence, qHTS (AID 1347067); conditions: JHH-DIPG-1 glioma viability, CellTiter-Glo ATP luminescence;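 also: cells exposed to compound for 48 hours before readout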
[9] = SU-DIPG-XXV glioma cell viability, MIPE5.0 library, qHTS (AID 1347068; cut-off not given, nearly all actives have IC50 up to about 30 µM;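 as to IC50: cells exposed to compound for 48 hours before viability readout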)
[10] = liver-stage malaria parasite growth inhibition, primary screen, cell-based, HepG2, luciferase luminescence, HepG2 viability (AID 624349; in the data active = parasite load remaining mostly below about 12%, no sharp cut-off; inactive = mostly above about 10%;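 also: 100% = mean of DMSO negative control wells on the same plate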); conditions: P. berghei liver stage in HepG2, luciferase luminescence, concentration not given here; parasite load remaining: stronger effect = lower value; viability: measured here: HepG2 viability without parasites
[11] = tested on: Aerobactin synthetase IucA (Klebsiella pneumoniae); assay: IucA aerobactin synthetase inhibitors, biochemical, Tocris library, absorbance (AID 1345561; call rule not given here;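 also: 100% = enzyme without compound and 0% = no enzyme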); conditions: purified IucA enzyme assay, absorbance (OD) read-out; stronger effect = lower value;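 tested at 8 µM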
[12] = sensitizers of A549 cells to miR-34 induction, primary screen, imaging, A549 dox-inducible miR-34, nuclei and caspase counts (AID 1347080;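 active = compounds whose cell count with miR-34 switched on is under 0.7 times the count with it off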); conditions: A549 miR-34 inducible, Hoechst nuclei count, 48 h
[13] = viability rescue of complex I mutant cybrids, primary screen, cell-based, galactose medium, ATP luminescence (AID 1645843;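 active = z-score of at least 1.8 in each of two replicates, scored against plate mean and spread of sample wells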;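 also: positive z means more ATP and so rescue of galactose-driven cybrid death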); conditions: complex I mutant cybrid cells, 72 h, stronger effect = higher value
[14] = stronger effect = lower value, cell number ratio, induced over uninduced
[15] = measured here: relative caspase fold change +Dox/-Dox
[16] = measured here: total cells with miR-34 induction, stronger effect = lower value
[17] = measured here: total cells without miR-34 induction

Cn1cc(C[C@@H](N)C(=O)O)c2ccccc21
inactive: outcome [1] | outcome [2] | outcome [3] | outcome [4] | outcome [5] | outcome [6] | outcome [7] | outcome [8] | outcome [9]

COc1cc2nc(-c3ccc(N4CCN(C)CC4)cc3)nc(NCCN3CCOCC3)c2cc1OC
active: AC50 [1] 14.8 µM | AC50 [2] 0.332 µM | AC50 [3] 0.332 µM | AC50 [4] 132 nM | AC50 [5] 9.34 µM | AC50 [6] 8.33 µM | AC50 [7] 0.118 µM | AC50 [8] 16.6 µM
inactive: outcome [9]

Cc1cc(C)c(CNC(=O)c2cc(-c3ccc(N4CCN(C)CC4)nc3)cc3c2c(C)cn3C(C)C)c(=O)[nH]1
inactive: outcome [1] | outcome [5] | outcome [9]
active: AC50 [1] 20.9 µM | AC50 [6] 26.3 µM

CC(=O)OC[C@@H]1O[C@@H](n2ccc(=O)[nH]c2=O)[C@H](OC(C)=O)[C@@H]1OC(C)=O
inactive: outcome [1] | outcome [2] | outcome [3] | outcome [4] | outcome [5] | outcome [6] | outcome [7] | outcome [8] | outcome [9]

COC(=O)C[C@](O)(CCCC(C)(C)O)C(=O)O[C@@H]1C(OC)=CC23CCCN2CCc2cc4c(cc2[C@H]13)OCO4 (stereo partly specified)
active: AC50 [1] 0.0661 µM | AC50 [5] 0.118 µM | AC50 [6] 0.0934 µM | AC50 [8] 0.332 µM
inactive: outcome [2] | outcome [3] | outcome [4] | outcome [7] | outcome [9]

O=C(NC1CC1)c1cccc(-c2ccc3c(NC(=O)C4CC4)n[nH]c3c2)c1
active: AC50 [1] 10.5 µM | AC50 [2] 4.69 µM | AC50 [3] 9.35 µM | AC50 [4] 11800 nM | AC50 [5] 8.33 µM

COc1cccc2nc(-c3cccs3)nc(NN3C(=O)C=C(C)C3=O)c12
active: AC50 [1] 0.833 µM | AC50 [2] 10.5 µM | AC50 [3] 16.6 µM | AC50 [4] 296 nM | AC50 [5] 2.09 µM | AC50 [6] 1.66 µM | AC50 [7] 3.72 µM | AC50 [8] 2.35 µM | IC50 [9] 7.42 µM

COc1ccc(Nc2cc(-c3cnc(N)nc3)nc(N3CCOCC3)n2)cn1
active: AC50 [1] 2.95 µM | AC50 [2] 18.7 µM | AC50 [3] 5.9 µM | AC50 [4] 4690 nM | AC50 [5] 1.66 µM | AC50 [6] 1.32 µM | AC50 [7] 4.18 µM

CC(C)C[C@H](CO)Nc1nc(S[C@@H](C)c2ccccc2)nc2nc(N)sc12
inactive: outcome [1]

COc1ccc(OC)c2c(=S)c3ccccc3[nH]c12
8120: cell count [12, 16]
149%: viability [10]
1.3: fold change [12, 15]
inactive: parasite load remaining [10] 32.4% | remaining activity [11] 86.6% | fold change [12, 14] 0.958 | z-score [13] 0.325
8480: cell count [12, 17]

COc1cc(C)c(Sc2cnc(NC(=O)c3ccc(CNC(C)C(C)(C)C)cc3)s2)cc1C(=O)N1CCN(C(C)=O)CC1 (stereo unspecified)
active: AC50 [1] 10.5 µM | AC50 [2] 16.6 µM | AC50 [3] 20.9 µM | AC50 [4] 7430 nM | AC50 [5] 6.61 µM | AC50 [6] 4.17 µM | AC50 [7] 18.7 µM

CN(C)c1ccc2cc(C(=O)N[C@@H](CCCN=C(N)CCl)C(=O)NCc3ccccc3)ccc2c1
active: AC50 [1] 8.33 µM | AC50 [2] 16.6 µM | AC50 [3] 13.2 µM | AC50 [4] 7430 nM | AC50 [5] 2.63 µM | AC50 [6] 9.34 µM | AC50 [7] 16.6 µM | AC50 [8] 8.33 µM

CCn1cc(-c2ccnc3[nH]c(-c4cccc(CN(C)C)c4)cc23)c(-c2ccc(NC(=O)N(C)C)cc2)n1
active: AC50 [1] 0.59 µM | AC50 [2] 13.2 µM | AC50 [3] 16.6 µM | AC50 [4] 209 nM | AC50 [5] 8.33 µM | AC50 [6] 0.525 µM | AC50 [7] 20.9 µM | AC50 [8] 11.8 µM | IC50 [9] 7.42 µM

COc1cc2ncnc(Nc3ccc(Oc4ccccc4)cc3)c2cc1OC
67.6%: viability [10]
9040: cell count [12, 17]
1.11: fold change [12, 15]
8700: cell count [12, 16]
inactive: parasite load remaining [10] 30.7% | remaining activity [11] 104% | fold change [12, 14] 0.963 | z-score [13] 0.48

C=CCNc1c(O)cc2c(O)c1C[C@@H](C)C[C@H](OC)[C@H](O)[C@@H](C)/C=C(/C)[C@H](OC(N)=O)[C@@H](OC)/C=C\C=C(\C)C(=O)N2
active: AC50 [1] 0.525 µM | AC50 [2] 1.05 µM | AC50 [3] 0.332 µM | AC50 [4] 148 nM | AC50 [5] 1.66 µM | AC50 [6] 3.72 µM | AC50 [7] 14.8 µM | AC50 [8] 0.468 µM

O=C1NC(=O)/C(=C/c2ccc3nccc(-c4ccncc4)c3c2)S1
active: AC50 [1] 1.18 µM | AC50 [2] 0.743 µM | AC50 [3] 1.05 µM | AC50 [4] 83.3 nM | AC50 [5] 1.48 µM | AC50 [6] 0.468 µM | AC50 [7] 0.264 µM | AC50 [8] 1.48 µM | IC50 [9] 1.32 µM

C[C@H](O)[C@@H]1C(=O)N2C(C(=O)O)=C(S[C@@H]3CN[C@H](CNS(N)(=O)=O)C3)[C@@H](C)[C@@H]12
inactive: outcome [1] | outcome [2] | outcome [3] | outcome [4] | outcome [5] | outcome [6] | outcome [7] | outcome [8] | outcome [9]

CC[C@@]1(O)C(=O)OCc2c1cc1n(c2=O)Cc2c-1nc1cc(F)c(C)c3c1c2[C@@H](N)CC3
active: AC50 [1] 0.00235 µM

Nc1[nH]nc2nc3ccccc3nc12
97.8%: viability [10]
0.743: fold change [12, 15]
inactive: parasite load remaining [10] 38.7% | remaining activity [11] 110% | fold change [12, 14] 0.889 | z-score [13] -0.17
8840: cell count [12, 17]
7860: cell count [12, 16]

CN(C(=O)CNC(=O)/C=C/c1cccc(Cl)c1)C1CCS(=O)(=O)CC1
active: AC50 [1] 1.05 µM

COc1cc(C(=O)NC(N)=Nc2ccc(C)c(NC(=O)c3ccc(-c4ccccc4)cc3)c2)cc(OC)c1OC
active: AC50 [1] 16.6 µM

COC(=O)C1=C(C)NC(c2ncc(F)cc2F)=N[C@H]1c1ccc(F)cc1Cl
active: AC50 [1] 23.5 µM
